The nature of assay [1]: qHTS assay to identify small molecule agonists of the androgen receptor (AR) signaling pathway in the presence of an antagonist - cell viability counter screen (AID 1259379). Also: nearly all actives have a fitted effect of over 25% in size. Also: potency is read from the fitted curve at half-maximal effect. The procedure, abridged:
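Counter screen for cell viability run in parallel with the AR agonist-mode luciferase assay. MDA-kb2 cells were co-treated with nilutamide (3.0uM final) and compounds, then incubated 16 hr at 37C, and CellTiter-Fluor fluorescence was measured.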

A short description of assay [2]: qHTS assay to identify small molecule agonists of the estrogen receptor beta (ER-beta) signaling pathway - cell viability counter screen (AID 1259380). Also: nearly all actives have a fitted effect of over 30% in size. Also: potency is read from the fitted curve at half-maximal effect. A digest of the protocol: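 In this qHTS counter screen, HEK293T cells carrying an ER-beta/UAS beta-lactamase reporter, grown in 2% charcoal-stripped FBS, received compound for 16 hr; ATP-based CellTiter-Glo luminescence was then read after 30 min at room temperature.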
Background: qHTS replaces the single test concentration by a dilution series.

Assay [3] concerns the target Androgen receptor (Homo sapiens) (UniProt P10275). The experiment in a line: qHTS assay to identify small molecule agonists of the androgen receptor (AR) signaling pathway in the presence of an antagonist (AID 1259381; calls by dose curve; also: nearly all actives have a fitted effect of over 15% in size). A digest of the protocol:
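AR antagonist background: nilutamide 3.0uM final. Cell line: MDA-kb2, MMTV-driven luciferase, responsive to both AR and GR. Exposure 16hr, 37C, no CO2; ONE-Glo luminescence.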

Assay [4] in a line: qHTS assay to identify small molecule antagonists of the estrogen receptor beta (ER-beta) signaling pathway - cell viability counter screen (AID 1259382). Also: nearly all actives have a fitted effect of over 55% in size. Also: potency is read from the fitted curve at half-maximal effect. The procedure, abridged: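 HEK293T ER-beta-UAS-bla, 2% charcoal-stripped FBS; compounds + 1nM E2 16 hr 37C; CellTiter-Glo luminescence, 30 min RT.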
Assay [5] has as its target Estrogen receptor (Homo sapiens) (UniProt P03372). Description: qHTS assay to identify small molecule agonists of the estrogen receptor alpha (ER-alpha) signaling pathway in the presence of an antagonist (AID 1259383; calls by dose curve; also: top concentration of the series differs between compounds; nearly all actives have a fitted effect of over 15% in size). The procedure, abridged:
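ER-alpha agonism measured under antagonist challenge: 10.0nM ICI-182,780 (final) plus compound, 15 concentrations, 22hr, VM7Luc4E2 ERE-luciferase cells. Read by luminescence.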

The target of assay [6] is Thyrotropin receptor (Homo sapiens) (UniProt P16473). Description: qHTS assay to identify small molecule antagonists of the thyroid stimulating hormone receptor (TSHR) signaling pathway (AID 1259385; calls by dose curve; also: nearly all actives have a fitted effect of over 20% in size). A digest of the protocol:
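Antagonist mode: compound-treated TSHR-expressing HEK293 cells were stimulated with 1.5 ng/mL TSH (final) in presence of Ro20-1724 for 30 min at RT. HTRF cAMP detection after 1 h; each compound tested at 15 concentrations, triplicate.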

Assay [7] can be described thus: qHTS assay to identify small molecule agonists of the estrogen receptor alpha (ER-alpha) signaling pathway in the presence of an antagonist - cell viability counter screen (AID 1259386).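 Also: cells exposed to compounds for 22 h at 37 °C before the viability read; nearly all actives have a fitted effect of over 30% in size.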 Also: potency is read from the fitted curve at half-maximal effect. The procedure, abridged:
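Steps: 5-day stripped-FBS culture; seed and incubate 24hr; add ICI-182,780 (10.0nM final); pin 15-point compound titration; incubate 22hr at 37C; add CellTiter-Fluor at 21hr; read fluorescence.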

Assay [8] deals with Progesterone receptor (Homo sapiens) (UniProt P06401). Description: qHTS assay to identify small molecule agonists of the progesterone receptor (PR) signaling pathway (AID 1346784; calls by dose curve; also: nearly all actives have a fitted effect of over 30% in size). A digest of the protocol:
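PR-UAS-bla HEK 293T cells carrying a UAS-driven beta-lactamase reporter were seeded in medium with 2% charcoal-stripped FBS, preincubated 6 hr at 37C, then exposed to compounds in DMSO for 16 hr; agonism was read by LiveBLAzer B/G FRET fluorescence.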

For assay [9] the target is unchanged. The experiment in a line: qHTS assay to identify small molecule antagonists of the progesterone receptor (PR) signaling pathway (AID 1346795; active = well fitted inhibition curve with a large enough effect in the signal ratio in the repeat runs, not every such curve was filed as active; the % refers to the signal ratio; also: potency is read from the fitted curve at half-maximal effect). A digest of the protocol:
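PR-UAS-bla HEK293T cells carrying a UAS-driven beta-lactamase reporter were plated in medium with 2% charcoal-stripped FBS and rested 6 hr at 37C. Compounds were added with 1 nM R5020 (final) for 16 hr, then FRET substrate loaded 2 hr at room temperature.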

Assay [10] in a line: qHTS assay to identify small molecule agonists of the progesterone receptor (PR) signaling pathway - cell viability counter screen (AID 1346799; calls by dose curve; also: nearly all actives have a fitted effect of over 45% in size; also: potency is read from the fitted curve at half-maximal effect). A digest of the protocol:
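PR-UAS-bla HEK293T cells, 3,000 per well in medium with 2% charcoal-stripped FBS, were preincubated 6 hr at 37C, then exposed to compounds for 16 hr; viability was read as CellTiter-Glo luminescence after 30 min at room temperature.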

A short description of assay [11]: qHTS assay to identify small molecule antagonists of the TGF-beta/Smad signaling pathway - cell viability counter screen (AID 1346824). Also: nearly all actives have a fitted effect of over 50% in size. Also: potency is read from the fitted curve at half-maximal effect. The procedure, abridged: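 Cytotoxicity counter-screen run in the same wells as the beta-lactamase Smad reporter read: CellTiter-Glo luminescence after 30 min at room temperature. HEK 293T SBE-bla cells had 5 hr compound exposure at 37 C with TGF-beta1 (0.25 ng/mL stock).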

Assay [12] is described as follows: qHTS assay to identify small molecule agonists of the TGF-beta/Smad signaling pathway - cell viability counter screen (AID 1346829). Also: nearly all actives have a fitted effect of over 45% in size. Also: potency is read from the fitted curve at half-maximal effect. A digest of the protocol: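 Cytotoxicity counter screen: CellTiter-Glo luminescence (30 min, room temperature) measured in the SBE-bla HEK 293T reporter wells after 5 hr compound treatment at 37 C and the 2 hr substrate step.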
Assay [13] in a line: qHTS assay to identify small molecule agonists of the TGF-beta/Smad signaling pathway (AID 1346859; active = well fitted activation curve with a large enough effect in the signal ratio in the repeat runs, not every such curve was filed as active; the % refers to the signal ratio; also: series mostly up to about 77 µM). A digest of the protocol:
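HEK 293T cells stably carrying a beta-lactamase reporter driven by the Smad binding element were seeded overnight, exposed to DMSO-dissolved compounds for 5 hr at 37 C, 5% CO2, then loaded with FRET substrate for 2 hr at room temperature.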

Assay [14] concerns the target Thyrotropin-releasing hormone receptor (Homo sapiens) (UniProt P34981). The experiment in a line: qHTS assay to identify small molecule antagonists of the thyrotropin-releasing hormone receptor (TRHR) signaling pathway (AID 1346877; active = well fitted inhibition curve with a large enough effect in the repeat runs, not every such curve was filed as active; also: series mostly up to about 51 µM). A digest of the protocol: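 Human TRHR in HEK293 cells; inhibition of the intracellular calcium rise triggered by 1 nM TRH was followed by fluorescence over 3 min. Compounds were run at 15 concentrations, three replicates each.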

For assay [15] the target is unchanged. Description: qHTS assay to identify small molecule agonists of the thyrotropin-releasing hormone receptor (TRHR) signaling pathway (AID 1346891; calls by dose curve; also: series mostly up to about 58 µM). A digest of the protocol: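 TRHR-expressing HEK293 cells were plated 18 h at 37 °C/5% CO2, loaded with calcium dye 2 h at 37 °C, then given compound in DMSO; fluorescence was read kinetically for 3 min at 1 s intervals.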

Assay [16] is described as follows: Human pregnane X receptor (PXR) small molecule agonists, qHTS cell viability counter screen (AID 1346977). Also: nearly all actives have a fitted effect of over 50% in size. Also: potency is read from the fitted curve at half-maximal effect. A digest of the protocol:
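PXR-Luc HepG2 cells in medium with 5% charcoal-stripped FBS were pre-incubated 5hr, then exposed to compounds for 24hr at 37C. Viability was read in the same wells by CellTiter-Fluor fluorescence, reagent added after 23hr with a 1hr incubation.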

Assay [17] can be described thus: Caspase-3/7 induction in HepG2 cells by small molecules, qHTS assay (AID 1346978). Also: nearly all actives have a fitted effect of over 15% in size. Also: potency is read from the fitted curve at half-maximal effect. A digest of the protocol: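 Caspase-3/7 induction was measured by Caspase-Glo 3/7 luminescence (30 min, room temperature) after a 17 hr compound exposure of wild-type HepG2 cells seeded at 2,000 per well and pre-incubated 5 hr.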
Assay [18] is described as follows: qHTS assay to identify small molecule agonists or antagonists of the thyroid stimulating hormone receptor (TSHR) signaling pathway - wild type cell line counter screen (AID 1259384; calls by dose curve). A digest of the protocol: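 Counter screen in untransfected Hek293: compounds (15-point titration, triplicate) plus phosphodiesterase inhibitor Ro20-1724 added after 18 h plating; 30 min RT. Intracellular cAMP via competitive d2/cryptate immunoassay, 1 h incubation.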

Assay [19] in a line: qHTS assay to identify small molecule antagonists of the progesterone receptor (PR) signaling pathway - cell viability counter screen (AID 1346798). Also: nearly all actives have a fitted effect of over 50% in size. Also: potency is read from the fitted curve at half-maximal effect. A digest of the protocol:
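PR-UAS-bla HEK293T cells in medium with 2% charcoal-stripped FBS were treated with compounds plus R5020 for 16 hr at 37C. Cell viability was then read by CellTiter-Glo luminescence after 30 min at room temperature in the same wells.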

A number with no mark means an inactive call. Inconclusive results are not listed. Activity calls are given as the source filed them. Unless noted, calls follow the shape of the dose curve; as a rule, active = well fitted curve in the direction sought with a large enough effect in the repeat runs; inconclusive = weak or mixed curves; inactive = no such curve, though single readings can be large; an effect the other way counts as inactive or inconclusive.

Sequence of Androgen receptor (Homo sapiens) (P10275 whole entry, looked up): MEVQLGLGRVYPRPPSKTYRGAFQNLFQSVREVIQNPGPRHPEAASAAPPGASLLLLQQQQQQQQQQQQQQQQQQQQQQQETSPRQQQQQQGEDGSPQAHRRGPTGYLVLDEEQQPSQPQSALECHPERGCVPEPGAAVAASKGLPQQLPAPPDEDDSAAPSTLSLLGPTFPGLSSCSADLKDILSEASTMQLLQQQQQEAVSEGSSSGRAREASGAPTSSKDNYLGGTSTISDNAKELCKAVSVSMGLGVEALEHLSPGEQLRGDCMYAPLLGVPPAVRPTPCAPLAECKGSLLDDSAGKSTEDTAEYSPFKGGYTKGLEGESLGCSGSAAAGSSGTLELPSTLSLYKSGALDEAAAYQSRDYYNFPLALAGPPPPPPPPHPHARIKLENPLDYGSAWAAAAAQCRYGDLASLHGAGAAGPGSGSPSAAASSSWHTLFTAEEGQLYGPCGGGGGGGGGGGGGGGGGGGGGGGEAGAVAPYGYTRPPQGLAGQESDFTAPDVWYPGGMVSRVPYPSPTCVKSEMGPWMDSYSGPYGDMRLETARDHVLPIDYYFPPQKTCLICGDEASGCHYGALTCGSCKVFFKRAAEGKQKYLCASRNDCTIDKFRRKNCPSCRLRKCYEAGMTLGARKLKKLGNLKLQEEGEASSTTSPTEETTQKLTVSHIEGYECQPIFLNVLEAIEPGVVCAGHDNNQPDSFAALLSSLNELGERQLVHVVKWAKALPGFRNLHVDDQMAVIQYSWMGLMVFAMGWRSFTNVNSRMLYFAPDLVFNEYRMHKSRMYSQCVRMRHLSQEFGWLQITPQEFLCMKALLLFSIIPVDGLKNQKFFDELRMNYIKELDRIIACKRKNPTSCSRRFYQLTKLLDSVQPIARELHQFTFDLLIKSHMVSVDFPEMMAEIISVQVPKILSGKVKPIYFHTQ
Sequence of Estrogen receptor (Homo sapiens) (P03372 whole entry, looked up): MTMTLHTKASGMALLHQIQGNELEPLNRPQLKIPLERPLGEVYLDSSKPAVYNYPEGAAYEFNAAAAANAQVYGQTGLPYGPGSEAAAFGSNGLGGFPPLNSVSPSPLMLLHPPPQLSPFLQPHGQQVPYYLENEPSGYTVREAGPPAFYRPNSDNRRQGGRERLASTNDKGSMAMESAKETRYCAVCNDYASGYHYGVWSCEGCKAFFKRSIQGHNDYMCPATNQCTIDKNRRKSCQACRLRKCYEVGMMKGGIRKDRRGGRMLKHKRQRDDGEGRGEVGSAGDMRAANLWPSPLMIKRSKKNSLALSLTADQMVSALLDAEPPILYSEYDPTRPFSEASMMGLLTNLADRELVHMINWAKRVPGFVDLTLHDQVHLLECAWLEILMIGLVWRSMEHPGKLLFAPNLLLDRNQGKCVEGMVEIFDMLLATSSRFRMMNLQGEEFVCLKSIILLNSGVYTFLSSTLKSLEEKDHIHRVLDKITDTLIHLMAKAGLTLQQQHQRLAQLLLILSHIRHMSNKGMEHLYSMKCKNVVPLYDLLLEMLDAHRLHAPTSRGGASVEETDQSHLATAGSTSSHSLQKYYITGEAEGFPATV
Sequence of Thyrotropin-releasing hormone receptor (Homo sapiens) (P34981 whole entry, looked up): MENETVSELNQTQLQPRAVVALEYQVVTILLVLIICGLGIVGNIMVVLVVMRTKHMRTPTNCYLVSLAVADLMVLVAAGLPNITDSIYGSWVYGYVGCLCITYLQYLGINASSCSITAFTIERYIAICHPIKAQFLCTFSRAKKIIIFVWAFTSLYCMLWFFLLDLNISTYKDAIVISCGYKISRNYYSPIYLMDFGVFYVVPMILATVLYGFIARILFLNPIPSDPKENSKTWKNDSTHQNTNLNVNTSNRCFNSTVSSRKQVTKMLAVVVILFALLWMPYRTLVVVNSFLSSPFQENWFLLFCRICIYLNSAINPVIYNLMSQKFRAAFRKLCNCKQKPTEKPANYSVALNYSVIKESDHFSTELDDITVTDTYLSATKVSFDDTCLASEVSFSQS
Sequence of Thyrotropin receptor (Homo sapiens) (P16473 whole entry, looked up): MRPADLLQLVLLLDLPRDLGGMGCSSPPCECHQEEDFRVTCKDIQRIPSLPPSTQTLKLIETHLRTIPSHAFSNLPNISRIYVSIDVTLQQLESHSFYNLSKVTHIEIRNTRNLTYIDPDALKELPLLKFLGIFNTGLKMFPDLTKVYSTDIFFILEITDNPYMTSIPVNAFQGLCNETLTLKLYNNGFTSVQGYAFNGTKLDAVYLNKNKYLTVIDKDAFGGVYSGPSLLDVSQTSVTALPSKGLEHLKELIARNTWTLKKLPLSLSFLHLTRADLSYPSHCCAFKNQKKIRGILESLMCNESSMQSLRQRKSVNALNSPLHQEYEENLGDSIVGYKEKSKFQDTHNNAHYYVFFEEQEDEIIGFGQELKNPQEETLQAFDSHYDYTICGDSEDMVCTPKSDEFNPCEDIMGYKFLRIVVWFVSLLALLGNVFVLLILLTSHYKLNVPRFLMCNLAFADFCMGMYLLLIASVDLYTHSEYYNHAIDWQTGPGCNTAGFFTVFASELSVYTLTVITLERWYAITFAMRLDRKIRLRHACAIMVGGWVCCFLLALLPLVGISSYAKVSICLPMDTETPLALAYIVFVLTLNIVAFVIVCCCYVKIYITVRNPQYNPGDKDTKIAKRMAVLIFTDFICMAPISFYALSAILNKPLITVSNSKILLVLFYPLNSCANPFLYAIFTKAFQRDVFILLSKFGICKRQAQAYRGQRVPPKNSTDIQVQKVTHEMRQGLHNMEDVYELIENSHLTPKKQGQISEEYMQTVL
Sequence of Progesterone receptor (Homo sapiens) (P06401 whole entry, looked up): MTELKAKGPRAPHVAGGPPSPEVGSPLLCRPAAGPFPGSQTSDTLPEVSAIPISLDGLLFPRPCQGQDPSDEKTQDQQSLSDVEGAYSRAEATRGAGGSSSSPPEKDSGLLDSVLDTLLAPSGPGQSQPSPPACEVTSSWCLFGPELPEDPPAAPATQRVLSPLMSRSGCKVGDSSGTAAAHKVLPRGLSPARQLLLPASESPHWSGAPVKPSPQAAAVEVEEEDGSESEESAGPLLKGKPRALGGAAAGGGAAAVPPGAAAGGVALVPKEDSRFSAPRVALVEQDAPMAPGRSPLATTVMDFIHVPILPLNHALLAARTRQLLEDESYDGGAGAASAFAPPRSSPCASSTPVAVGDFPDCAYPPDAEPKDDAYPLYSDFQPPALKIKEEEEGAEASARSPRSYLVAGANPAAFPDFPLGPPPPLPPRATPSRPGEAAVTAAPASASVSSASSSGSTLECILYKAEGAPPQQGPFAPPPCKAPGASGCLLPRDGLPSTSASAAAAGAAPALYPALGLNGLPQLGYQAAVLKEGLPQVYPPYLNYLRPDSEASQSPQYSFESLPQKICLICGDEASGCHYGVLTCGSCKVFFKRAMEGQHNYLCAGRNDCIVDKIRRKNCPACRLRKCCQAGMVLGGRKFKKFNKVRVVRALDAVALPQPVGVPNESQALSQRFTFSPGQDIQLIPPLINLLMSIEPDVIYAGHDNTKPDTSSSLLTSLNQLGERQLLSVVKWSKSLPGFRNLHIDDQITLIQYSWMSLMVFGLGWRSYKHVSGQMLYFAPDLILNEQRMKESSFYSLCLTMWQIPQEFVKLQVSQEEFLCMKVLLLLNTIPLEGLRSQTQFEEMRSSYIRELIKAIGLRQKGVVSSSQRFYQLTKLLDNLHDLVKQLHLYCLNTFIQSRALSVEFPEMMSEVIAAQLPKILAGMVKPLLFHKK

As for `COc1ccc([N+](=O)[O-])cc1O`, the Potency entry in assay [1], in [2], in assay [3], in assay [4], in assay [5] and in [6] was “inactive” throughout. Also, the Potency entry in assay [7], in assay [8], in assay [9], in assay [10], in assay [11] and in assay [12] was “inactive” throughout. Further, the Potency entry in assay [14], in [15], in assay [16] and in [17] was “inactive” each time. Further, the molecule was classed as inactive in assay [13].

Turning to `CC[C@H](C)[C@H]1O[C@]2(C=C[C@@H]1C)C[C@@H]1C[C@@H](C/C=C(\C)[C@@H](O[C@H]3C[C@H](OC)[C@@H](O[C@H]4C[C@H](OC)[C@@H](O)[C@H](C)O4)[C@H](C)O3)[C@@H](C)/C=C/C=C3\CO[C@@H]4[C@H](O)C(C)=C[C@@H](C(=O)O1)[C@]34O)O2`, the Potency in assay [1] is 36.1 µM (active); in assay [2] it was 18.1 µM (active); in assay [4], 25.6 µM (active); in assay [9] it was 16.1 µM (active); in [16] it was 16.1 µM (active); in [17], 32.2 µM (active). The Potency result in assay [5], in assay [6], in assay [12] and in [15] was “inactive” each time. Besides, in assay [18], the outcome was inactive.

For `ClCc1ccc(Cl)cc1Cl`, the Potency result in [1], in assay [2], in [4], in assay [5], in [6] and in assay [7] was “inactive” throughout. Besides, the Potency entry in [8], in assay [9], in assay [19], in assay [10], in [11] and in [12] was “inactive” in each case. Besides, the Potency entry in assay [16] and in assay [17] was “inactive” throughout. Further, in assay [18], the molecule was classed as inactive.

For `CCCCCCCCCC[N+](C)(C)CCCCCCCCCC`, the Potency in assay [1] is 54.5 µM (active); in assay [2], 15.4 µM (active); in [4], 17.2 µM (active); in [7], 68.6 µM (active); in [19], 19.3 µM (active); in [10], 8.63 µM (active). For the same molecule, the figures for the Potency in assay [11], in assay [12] and in assay [16] were 43.6 µM (active), 38.9 µM (active) and 27.3 µM (active), respectively. Also, the Potency result in assay [5] and in [15] was “inactive” in each case. Also, the molecule was classed as inactive in [18].

With `FC(Cl)(Cl)Cl`, the Potency entry in [1], in [2], in assay [3], in assay [6], in [7] and in assay [8] was “inactive” in each case. For the same molecule, the Potency entry in assay [9], in [19], in assay [10], in assay [11], in [12] and in assay [15] was “inactive” each time. The Potency result in assay [16] and in assay [17] was “inactive” each time. Also, the outcome in assay [18] and in assay [13] was inactive.

On to `CCCCCCCCc1ccc(O)cc1`, for which the Potency entry in assay [1], in assay [3], in [6], in assay [11] and in [12] was “inactive” in each case. Moreover, the Potency in assay [2] was 15.4 µM (active); in assay [9] it was 20.4 µM (active); in [16], 54.8 µM (active); in assay [17], 43.5 µM (active). In addition, in assay [13], the outcome was inactive.

In the case of `CCOP(=S)(OCC)SCCS(=O)(=O)CC`, the Potency result in assay [1], in [2], in assay [4], in [5], in assay [6] and in assay [7] was “inactive” in each case. Also, the Potency result in assay [8], in assay [19], in assay [10], in assay [11], in assay [12] and in [14] was “inactive” in each case. Moreover, the Potency entry in [15], in [16] and in assay [17] was “inactive” in each case. For the same molecule, the call in assay [18] and in [13] was inactive. In assay [9], the Potency is 48.6 µM (active).

For `ClC1=C(Cl)C2(Cl)C3C(Cl)C=CC3C1(Cl)C2(Cl)Cl` (configuration not stated), the Potency result in assay [1], in [4], in assay [5], in assay [6], in assay [7] and in assay [8] was “inactive” in each case. Besides, the Potency entry in assay [19], in [10], in [11] and in assay [17] was “inactive” throughout. Besides, the Potency in assay [2] was 61.4 µM (active). The result in [18] and in assay [13] was inactive.

These data come from PubChem BioAssay (Tox21).
